In the library only some 3% were active in any assay of this set; here they are far more common.
PAFAH2 FP inh – PAFAH2 (human) inhibition; actives 0.99% (n = 340,000); inhibition, % at 3.39 µM; recombinant PAFAH2, FP-rhodamine activity probe, fluorescence polarization; Q99487;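 active = inhibition above the mean over all tested compounds plus 3 SD, cut at about 30% in these data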;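 note: inhibitors block probe labeling of enzyme so polarization drops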
pPAFAH FP inh – pPAFAH (human) enzyme inhibition; Q13093; recombinant pPAFAH, FP-rhodamine probe fluorescence polarization; inhibition, % at 3.39 µM; actives 1.5% (n = 330,000);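 active = inhibition above the mean inhibition across the screen plus 3 SD, cut at about 25% in these data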;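 note: inhibitors block binding of the rhodamine activity-based probe so polarization drops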
PAFAH1B3 inh – blocks human PAF acetylhydrolase 1B catalytic subunit 3. Q15102. recombinant PAFAH1B3, FP-rhodamine probe, fluorescence polarization. inhibition, % at 3.39 µM. actives 0.28% (n = 340,000). AID 492972;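 active = inhibition above the screen-wide average of all tested compounds plus 3 SD, cut at about 25% in these data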
Target sequence (Q15102 whole entry, looked up): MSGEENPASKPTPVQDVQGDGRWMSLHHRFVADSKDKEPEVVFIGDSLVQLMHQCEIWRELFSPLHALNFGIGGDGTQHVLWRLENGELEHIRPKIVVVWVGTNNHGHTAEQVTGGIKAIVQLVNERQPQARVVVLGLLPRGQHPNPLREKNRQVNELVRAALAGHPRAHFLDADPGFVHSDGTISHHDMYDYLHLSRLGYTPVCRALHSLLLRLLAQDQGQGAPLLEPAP
PAFAH1B2 inh – inhibitors of human PAFAH1B2; P68402; AID 492953; actives 1.2% (n = 340,000); recombinant PAFAH1B2, FP-rhodamine activity probe, fluorescence polarization; inhibition, % at 3.39 µM;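 active = inhibition above the mean of all tested compounds plus 3 SD, cut at about 24% in these data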
Target sequence (P68402 whole entry, looked up): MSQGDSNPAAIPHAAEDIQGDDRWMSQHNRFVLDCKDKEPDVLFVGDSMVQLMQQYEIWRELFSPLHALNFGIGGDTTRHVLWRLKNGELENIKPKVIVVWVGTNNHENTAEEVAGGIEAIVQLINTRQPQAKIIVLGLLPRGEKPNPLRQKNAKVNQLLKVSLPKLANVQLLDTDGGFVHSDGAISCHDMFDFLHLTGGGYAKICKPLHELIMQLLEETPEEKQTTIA
PP5 primary – PP5 (human) phosphatase inhibition; actives 0.18% (n = 320,000); inhibition, % at 6.7 µM; purified PP5c, OMFP substrate fluorescence; AID 1987;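 active = inhibition above the campaign's mean inhibition across all tested compounds plus 3 SD, cut at about 9.5% in these data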
CTSL1 counter – counter-screen for PFM18AAP inhibitors: inhibitors of F. hepatica cathepsin L1; inhibition, % at 5.96 µM; actives 0.49% (n = 300,000); recombinant F. hepatica cathepsin L1, Z-Leu-Arg-MCA fluorescence;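 active = inhibition above the mean of all tested compounds plus 3 SD, set per screening campaign, cut at about 17% in these data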
pPAFAH confirm – pPAFAH (human) inhibition, confirmed | inhibition, % at 3.39 µM | shares compounds with pPAFAH FP inh | recombinant pPAFAH, FP-Rh probe fluorescence polarization | actives 72% (n = 2,300);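 active = mean inhibition of the triplicate above the hit cutoff set for the earlier primary screen, cut at about 25% in these data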
Large screens that a line does not name were inactive (follow-up assays come after a bar, where shown).

O=[N+]([O-])c1ccc(O)c([N+](=O)[O-])c1	none
CCN(CC)c1ccc(N=Cc2c(O)n(CCc3ccc(OC)c(OC)c3)c(=O)[nH]c2=O)cc1	none
Cc1ccc(S(=O)(=O)Cc2ccc(C(=O)N3CCC4(CC3)OCCO4)o2)cc1	none
CCN(CCO)c1ccc(N=Cc2c(O)n(C)c(=S)[nH]c2=O)cc1	pPAFAH FP inh 37 (no result: PAFAH2 FP inh, PAFAH1B3 inh, PAFAH1B2 inh) | pPAFAH confirm inactive
O=[N+]([O-])c1cc(O)c(O)c([N+](=O)[O-])c1	PAFAH2 FP inh 37, pPAFAH FP inh 37 | pPAFAH confirm 70
Cc1ccc(CS(=O)(=O)Cc2ccc(C(=O)N3CCC4(CC3)OCCO4)o2)cc1	pPAFAH FP inh 40 | pPAFAH confirm 32
CN(C)C(=O)Oc1noc2cc(Cl)ccc12	PAFAH2 FP inh 41, pPAFAH FP inh 43, CTSL1 counter 43 | pPAFAH confirm 52
O=C(C1CC(c2ccc(F)cc2)=NO1)N1CCC2(CC1)OCCO2 (centres undefined)	none
COc1ccc2nc3oc(C(=O)N4CCC5(CC4)OCCO5)cc3cc2c1	pPAFAH FP inh 44 | pPAFAH confirm 36
O=C(N/N=C/c1c(O)n(CCC2=CCCCC2)c(=S)[nH]c1=O)c1ccccc1	pPAFAH FP inh 52, PAFAH1B2 inh 29 | pPAFAH confirm 42
O=C(N/N=C/c1c(O)n(CCC2=CCCCC2)c(=O)[nH]c1=O)c1ccccc1	none
O=C1NC(=O)C(=Cc2c(Cl)cccc2Cl)C(=O)N1	none (no result: pPAFAH FP inh, PP5 primary, CTSL1 counter)
CCOc1cc2c(cc1OCC)-n1cccc1C(c1ccc(C(C)C)cc1)NC2 (centres undefined)	none
COC(=O)C1=C(c2ccc(-c3ccccc3)c(F)c2)C[C@@H]2CC[C@H]1N2C(=O)N1CCOCC1	none (no result: CTSL1 counter)
O=C(c1cccs1)c1cn(Cc2ccccc2Cl)c2ccccc12	pPAFAH FP inh 71 | pPAFAH confirm 71
COc1ccc(-n2c(/C=C/c3ccc(O)c(O)c3)nc3ccccc3c2=O)cc1	pPAFAH FP inh 37 | pPAFAH confirm 46
O=C(COC(=O)Cc1ccccc1)Nc1ccc(SC(F)F)cc1	pPAFAH FP inh 36 | pPAFAH confirm 29
COc1cc(/C=C2\C(=O)NC(=O)N(c3ccccc3)C2=O)c([N+](=O)[O-])cc1OC	none (no result: pPAFAH FP inh, PP5 primary, CTSL1 counter)
O=C(C1CC(c2ccc(Cl)c(Cl)c2)=NO1)N1CCC2(CC1)OCCO2 (centres undefined)	PAFAH2 FP inh 41, pPAFAH FP inh 61 | pPAFAH confirm 50
COc1ccc(OC)c(N2C(=O)NC(=O)/C(=C/c3ccc([N+](=O)[O-])s3)C2=O)c1	PAFAH2 FP inh 66, pPAFAH FP inh 62, PAFAH1B3 inh 69, PAFAH1B2 inh 55 | pPAFAH confirm 58
CCOP(=O)(NC(C)C)Oc1ccc(SC)c(C)c1 (centres undefined)	none (no result: pPAFAH FP inh, PP5 primary, CTSL1 counter)
C[n+]1c2ccccc2nc2ccc(NCCO)cc21	PAFAH2 FP inh 83, pPAFAH FP inh 72, PAFAH1B3 inh 82, PAFAH1B2 inh 72, CTSL1 counter 38 | pPAFAH confirm 58
Cc1cc(OCC(=O)NCc2ccncc2)c2c3c(c(=O)oc2c1)CCCC3	none
O=C(COC(=O)Cc1ccccc1)Nc1cc(S(=O)(=O)N2CCOCC2)ccc1N1CCCC1	pPAFAH FP inh 39 | pPAFAH confirm 39
O=C(NN=Cc1ccc(N(CCCl)CCCl)cc1)c1cccnc1	none (no result: pPAFAH FP inh, PP5 primary, CTSL1 counter)
COc1cc(/C=C/c2nc3ccccc3c(=O)n2-c2ccc(O)cc2)ccc1O	none
C[C@]12CC[C@@H](O)CC1=CCC1C2CC[C@@]2(C)C1C[C@@H](F)[C@H]2O (some centres undefined)	none (no result: pPAFAH FP inh, PP5 primary, CTSL1 counter)
CN(C)C(=O)Oc1c(Cl)cc(Cl)c2cccnc12	none
CCN(CC)c1ccc(N=Cc2c(O)n(-c3cc(OC)ccc3OC)c(=O)[nH]c2=O)cc1	pPAFAH FP inh 38 | pPAFAH confirm inactive
CCN(CC)c1ccc(N=Cc2c(O)n(Cc3ccco3)c(=O)[nH]c2=O)cc1	pPAFAH FP inh 46 | pPAFAH confirm inactive
O=C(NC1CCCCC1)N1Cc2ccccc2-n2nncc2C1	none (no result: pPAFAH FP inh, PP5 primary, CTSL1 counter)
CNc1ccc2nc3ccccc3[n+](C)c2c1	PAFAH2 FP inh 108, pPAFAH FP inh 88, PAFAH1B3 inh 100, PAFAH1B2 inh 99 | pPAFAH confirm 81
